# Results as given in PubChem BioAssay AID743049 (Broad Institute, 2013).
# Potency and affinity values are given separately. Inconclusive results are not listed. Where a call stands in place of a potency, no number is given. Calls of active or inactive are those of the source. No rule for the calls is given here.
# Test: cytotoxicity dependent on PAX8, dose response, cell-based, plate reader, dry powder (AID 743049)
row,SMILES,outcome
1,Cc1ccccc1CNC(=O)C1CCCN(c2nnc(C)c3c(C)n(-c4ccccc4)nc23)C1 (configuration not stated),inactive
2,COc1ccccc1C#Cc1ccc([C@@H]2[C@@H](C#N)N(C(=O)C3CCCCC3)[C@H]2CO)cc1,inactive
